# In the library only some 1.3% were active in any assay of this set; here they are far more common.
# PKM2 activator = qHTS Assay for Activators of Human Muscle isoform 2 Pyruvate Kinase | 260,000 compounds, 0.34% hits | purified PKM2, Kinase-Glo ATP luminescence, activation; response scale: 0% is enzyme alone, no compound | Potency, µM (doses to about 57.5 µM), without a hit: top-dose activation, usual class: activators | AID 1631, 2009; active = well fitted activation curve with a large enough effect; inconclusive = small, poorly fitted or top-dose-only effect; inactive = no such curve, though single readings can be large or run the other way; note: potency is the fitted concentration of half-maximal effect; % is set by controls: 0 for no effect and ±100 for the full control effect; nearly all actives have a fitted effect of over 55% in size
# Target sequence (P14618 whole entry, looked up, canonical isoform): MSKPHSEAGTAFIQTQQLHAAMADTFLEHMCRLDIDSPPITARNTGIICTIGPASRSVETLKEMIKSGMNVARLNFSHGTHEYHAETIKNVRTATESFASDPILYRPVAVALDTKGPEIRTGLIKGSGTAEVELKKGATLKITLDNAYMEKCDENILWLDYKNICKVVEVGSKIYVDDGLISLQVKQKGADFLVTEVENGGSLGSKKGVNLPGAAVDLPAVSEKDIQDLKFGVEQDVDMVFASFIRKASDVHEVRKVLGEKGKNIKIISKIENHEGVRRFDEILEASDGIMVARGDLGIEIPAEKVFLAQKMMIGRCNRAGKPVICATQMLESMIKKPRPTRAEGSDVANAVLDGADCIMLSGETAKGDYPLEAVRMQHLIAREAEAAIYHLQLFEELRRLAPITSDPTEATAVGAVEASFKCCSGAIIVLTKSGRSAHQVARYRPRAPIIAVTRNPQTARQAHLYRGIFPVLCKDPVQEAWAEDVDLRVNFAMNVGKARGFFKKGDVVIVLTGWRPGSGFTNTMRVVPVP
#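 Purified hPK-M2 (>95%) run at intermediate activity with 0.1 mM ADP and 0.5 mM PEP in 50 mM imidazole pH 7.2, KCl, MgCl2; 1 h room temperature. ATP formed read by Kinase-Glo luminescence; normalized to uninhibited and no-enzyme controls.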
# TRPML1 agonist = qHTS for Agonists of the Human Mucolipin Transient Receptor Potential 1 (TRPML1) | Mucolipin-1 (Homo sapiens), Q9GZU1 | 410,000 compounds, 0.12% hits | TRPML1-expressing cells, Ca2+ dye fluorescence, FDSS | activation, % (no concentration beside the values); note: 0% is about no effect
#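 Kinetic FDSS Ca2+ read in Tet-induced TRPML1-DL cells (ABD Ca8 dye plus quencher, 45-90 min RT loading): baseline, then compound, then 110 s agonist window; EC80 agonist 54-4 at 4uM final added afterwards for a 110 s antagonist window.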
# IL2 activator = qHTS of IL-2 Activators; IL-2 activation reporter assay, cell-based qHTS; stimulated with anti-CD3/CD4/CD28 beads; in transgenic mouse T cells; activation, % (series mostly up to about 46 µM); 360,000 compounds, 0.065% hits; AID 652025, 2013; note: 0% is about no effect
#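 Unstimulated transgenic mouse T cells, 750 per well, received compound and, after 60 minutes, anti-CD3/anti-CD4 bead plus anti-CD28 stimulation. EGFP and DsRed were quantified after 18 hours.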
# TRPML1 inh = qHTS for Inhibitors of the Human Mucolipin Transient Receptor Potential 1 (TRPML1); activity change, negative = inhibition, % (test concentration not listed); 390,000 compounds, 0.02% hits; TRPML1-inducible cells, Ca2+ dye fluorescence, FDSS; hits give low values; inhibition of EC80 agonist-evoked calcium signal; Mucolipin-1 (Homo sapiens), Q9GZU1; AID 624415, 2012; in the data active = activity change below about -50%; inconclusive = between about -30% and that limit;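 note: stimulus is agonist 54-4 at its EC80 concentration; % is set by controls: 0 for no effect and ±100 for the full control effect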
#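 Tet-induced TRPML1-DL cells loaded with Ca8 no-wash calcium dye were read kinetically on FDSS. Compound addition was followed by EC80 agonist 54-4 (4 uM final); inhibition was read over 110 s.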
# TSG101-PTAP inh = qHTS Assay for Iinhibitors of HIV-1 Budding by Blocking the Interaction of PTAP/TSG101; Tumor susceptibility gene 101 protein (Homo sapiens), Q99816; Fluorescence polarization, FITC-PTAP peptide / Tsg101 binding; Potency, µM (titrated, usually from 115 µM), for inactives: top-dose activity change, negative = inhibition, actives largely listed as inhibitors; 340,000 tested, under 10 active; AID 493005, 2010; active = well fitted inhibition curve with a large enough effect in the main read-out, with a control signal flat, not every such curve was filed as active; inconclusive = small, poorly fitted or top-dose-only effect, or effect the other way, or a change in a side signal; inactive = no such curve, though single readings can be large or run the other way; note: potency is the fitted concentration of half-maximal effect; % of control where 0% means no effect
#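 Tsg101 binding domain (10 uM final) was mixed with compound and a FITC-labeled PTAP peptide (50 nM final) in HEPES pH 7.5 buffer with NaCl, Tween 20, EDTA and TCEP; fluorescence polarization was read after 20 min at r.t.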
# BRCA1 expr act = qHTS Assay to Identify Small Molecule Activators of BRCA1 Expression; MCF7-BRCA1-FFLuc reporter, luminescence, 48 h; response scale: scaled: vehicle 0%, 10 µM genistein 100%; Potency, µM (doses to about 46.1 µM), without a hit: at the top dose activation, hits mostly activators; 380,000 compounds, 1.1% hits; active = well fitted activation curve with a large enough effect; inconclusive = small, poorly fitted or top-dose-only effect; inactive = no such curve, though single readings can be large or run the other way; note: potency is the fitted concentration of half-maximal effect; nearly all actives have a fitted effect of over 80% in size
#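 Compounds are tested at multiple concentrations on MCF7 BRCA1-luciferase reporter cells seeded at 2000 per well; after 48 h, a single luminescence end-point is taken and curves fitted to the normalized data.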
# * hit, by the source's call; ? = inconclusive; / = not tested or not shown; [ ] = remark or other dose. Cut-off read from the data, not from the text of the source, unless noted: active = activation above about 50%; inconclusive = mostly about 30% to 49%; inactive = weaker than that.
SMILES,PKM2 activator,TRPML1 agonist,IL2 activator,TRPML1 inh,TSG101-PTAP inh,BRCA1 expr act
CC1CCCN(C(=O)CNC(=O)c2cccs2)C1 (stereo not given),/,-0.3,-0.4,-11.1,-1.1%,10µM*
COCCNC(=O)C(=O)Nc1c2c(nn1-c1ccccc1)CS(=O)(=O)C2,/,-0.2,/,0.2,/,/
CCOC(=O)c1c(-c2cccs2)csc1NC(=O)CSc1ncn[nH]1,28.2µM*,1.0,-2.1,5.3,-5.8%,-20.8%
CCOc1ccc(CNC(=O)c2cnc3sc(N(CC)CC)nn3c2=O)cc1,/,0.2,/,6.3,/,/
Cc1ccc(C(=O)NCC(=O)N(C)Cc2cccc(F)c2)s1,/,0.3,1.3,-18.1,2.6%,7.5%
Cc1c(Nc2nc3ccccc3n3c(C)nnc23)cccc1C(=O)O,/,-0.2,/,-14.9,/,/
c1ccc(CSc2ncnc3c2cnn3Cc2ccccc2)cc1,5.01µM*,1.9,-2.4,5.6,-8.5%,15.9%
Nc1ccc2oc3ccccc3c2c1,0.2%,0.5,-0.7,-9.2,-0.9%,3.16µM*
O=C(Nc1ccc(Cl)cc1)c1cc(S(=O)(=O)N2CCCc3ccccc32)ccc1F,/,2.0,/,44.0,/,/
CCOC(=O)c1cnc(Nc2nc3ccccc3o2)nc1C,-49.3%,0.0,-2.0,5.3,-6.5%,-78.1%
O=[N+]([O-])c1ccc(N/N=C/c2ccccc2)c(F)c1,1.8%,1.1,-0.1,2.0,-1.1%,8.91µM*
O=C(CSc1ncn[nH]1)N1CCCCC1,-1.7%,0.0,0.6,-6.3,-3.8%,19.7%
Cc1cc(C)c2c(/C=C/c3ccc(N(C)C)cc3)ccnc2c1,/,3.0,/,/,/,-28.1%
Cc1ccc(-c2cc(NC(=O)c3ccccc3Cl)on2)cc1,/,-0.5,/,-12.0,/,/
CCOC(=O)C(=O)N(Nc1ccc(C)cc1)c1ccc(C)cc1,-1.0%,1.2,0.1,-6.7,-3.8%,11.2µM*
COC(C(=O)C(O)C(C)O)C1Cc2cc3cc(OC4CC(OC5CC(O)C(O)C(C)O5)C(O)C(C)O4)c(C)c(O)c3c(O)c2C(=O)C1OC1CC(OC2CC(OC3CC(C)(O)C(O)C(C)O3)C(O)C(C)O2)C(O)C(C)O1 (stereo not given),/,3.9,/,/,/,-59.5%
CSc1nc(N)nc(SCC(=O)C(C)(C)C)c1C#N,0.8%,1.3,-0.1,-18.1,1.1%,61.2%
O=[N+]([O-])c1cc(/C=N/N2CCCCC2)ccc1Cl,0.3%,1.4,2.1,-23.2,-5.0%,11.2µM*
Cc1cccnc1NC(=O)NC(=O)c1ccc(C(C)(C)C)s1,-3.3%,0.4,0.5,20.4,-0.6%,6.31µM*
Cc1cnc(C(=O)OCC(=O)NCc2ccccc2)cn1,0.1%,0.4,0.1,-12.6,-0.9%,4.0%
CCOC(=O)/C(=C/C=C1\Sc2ccccc2N1CC)C(C)=O,4.8%,80.1*,9.3,3.5,?,45.4%
Brc1ccc(NC2=Nc3ccccc3CC2)cc1,7.8%,3.9,1.9,21.9,-3.3%,8.91µM*
COc1cc(OC)cc(-c2noc(-c3csc([C@H]4C[C@H](O)[C@@H](CO)O4)n3)n2)c1,/,-0.3,0.1,-29.7,/,3.16µM*
CCCCN1C(=O)/C(=C/C=C2/CC(C)(C)CN2C)SC1=S,2.2%,52.8*,20.7,-9.5,?,10µM*
CSc1ccccc1OCc1cc(C(=O)N2CCN(C)C(c3ccccc3)C2)no1 (stereo not given),/,1.4,-1.7,1.4,-2.4%,8.0%
SMILES,PKM2 activator,TRPML1 agonist,IL2 activator,TRPML1 inh,TSG101-PTAP inh,BRCA1 expr act
CSc1nc(N)nc(SCC(=O)CC(=O)OC(C)C)c1C#N,6.3%,-0.8,-1.9,14.9,-1.7%,0.0%
O=C(COc1ccccc1C(=O)NCc1ccccc1)Nc1ccc(Br)cc1,/,-0.3,/,/,/,-46.1%
CC(=O)c1sc(NC(=O)c2ccc(F)c(F)c2)nc1C,-3.7%,-0.2,-2.6,37.1,-3.4%,?
CC(C)(C)c1cc(NC(=O)c2cccnc2)no1,-7.4%,2.2,0.3,12.4,-10.2%,7.08µM*
CN(Cc1ccccc1)c1ncnc2c1cnn2-c1ccccc1,-4.7%,1.6,0.1,68.7,2.6%,?
O=C(Cc1ccc(Cl)cc1)Nc1cc(Cl)ccn1,/,1.3,1.3,2.4,-3.1%,7.08µM*
CCOc1ccc(Nc2oc(/C=C/c3cccc(OC)c3)nc2C#N)cc1,/,2.6,/,23.1,/,0.0%
O=C(COc1ccc(F)cc1)c1c(O)cc(O)cc1O,-0.9%,-0.3,0.1,0.2,0.3%,2.6%
O=C1NCCN/C1=C\C(=O)c1cccc(Br)c1,-2.5%,-0.9,0.4,1.7,5.1%,11.2µM*
O=C(c1ccccc1)N1CCN(S(=O)(=O)c2cccs2)CC1,4.6%,0.5,-2.1,-14.3,-7.4%,2.4%
O=C(CSc1nc(-c2ccccc2)[nH]c1-c1ccccc1)Nc1ccc2c(c1)OCO2,/,2.8,/,1.8,/,/
Cc1ccc(C(=O)O)cc1NC(=S)NC(=O)c1ccc(-c2ccc(Cl)cc2)o1,2.5%,/,-1.8,/,-8.6%,19.0%
CC1CCc2sc(C(=O)NCc3ccc(F)cc3)cc2C1 (stereo not given),-2.6%,0.9,0.0,-13.4,-0.6%,40.8%
CC(C)C(=O)Nc1ccc(NC(=O)c2ccccn2)cn1,-25.4%,0.8,-0.8,-4.4,-10.1%,2.51µM*
O=S(=O)(c1ccc2c(c1)OCCO2)N1CCC(n2cnc3cc(F)ccc32)CC1,7.08µM*,1.4,-2.2,11.5,-7.4%,-26.2%
Cc1nnc(NC(=O)CSc2ccc(-c3cccnc3)nn2)s1,2.82µM*,-1.0,-0.1,-9.5,-3.4%,-7.6%
CC1(C)S[C@@H]2[C@H](NC(=O)COc3ccccc3)C(=O)N2[C@@H]1C(=O)OCc1cccc2cccnc12,/,-0.5,/,/,/,/
O=C(CSCc1cccc(F)c1)NCc1ccccc1,-3.2%,1.0,0.9,2.5,0.7%,11.2µM*
O=C(N/N=C/c1ccccc1)C(=O)N/N=C/c1ccccc1,-10.3%,0.8,-0.5,9.9,0.7%,0.9%
CCN(CCn1cccn1)C(=O)c1cc(COc2cc(C)ccc2C)on1,-1.3%,-0.3,-0.4,0.8,/,12.6µM*
O=C(COc1ccc2c(c1)OCO2)Nc1ccccc1C(F)(F)F,0.5%,-0.8,-2.2,4.2,-1.4%,10µM*
